The structures appear in SMILES notation. A number with no mark means an inactive call. The source made the active and inactive calls. Cut-off read from the data, not from the text of the source, unless noted: active = inhibition above about 42%; inactive = the rest.

As a reminder, the inhibition is the change of the read-out against control, counted positive when it falls.

Tested on in one assay: not listed separately
Kind of assay: StAR promoter reporter inhibitors, counter-screen for LRH-1 inverse agonist project, cell-based, luminescence, high throughput (AID 651611; in the data active = inhibition above about 28%). The following applies: StAR promoter luciferase reporter counterscreen, at 3.6 µM, hits give high values. For orientation: A counterscreen serves to expose hits that act by an unwanted route or on another target.
For the molecule `Cc1[nH][nH]c(=O)c1N=Nc1ccc(S(N)(=O)=O)cc1`, the inhibition was 20.7%.

On to `O=C(Nc1ccc(Cl)cn1)c1ccc([N+](=O)[O-])o1`, for which the inhibition was -0.66%.

For the molecule `COc1ccc(-c2sc(C(=O)c3ccc(Cl)cc3Cl)cc2CC(=O)O)cc1`, the inhibition is 17.8%.

With `CCOc1ccc(NC(=O)CN2CCN(C3c4ccccc4-c4ccccc43)CC2)cc1`, the inhibition is 9.85%.

In the case of `Cc1ccc[n+](CC(=O)Nc2ccc([N+](=O)[O-])cc2)c1`, the inhibition is 12.6%.

For the molecule `COc1ccc(/C=N/NC(=O)c2ccc(NC(=O)c3cccc([N+](=O)[O-])c3)cc2)c(OC)c1`, the inhibition is 13.1%.

Consider `COc1ccc(C2=Nn3c(nnc3-c3ccccc3OC)SC2)cc1OC`, for which the inhibition was 52.6% (active).

For the molecule `CC(=O)N1CCN(c2ccc(NC(=O)c3cccc([N+](=O)[O-])c3)cc2)CC1`, the inhibition is -1.56%.

As for `CC(=O)c1ccc(NC(=O)C(C)O/N=C(\N)c2ccccc2)cc1` (stereo not given), the inhibition was 10.5%.

`COc1cc2c(cc1OC)C(C1C(=O)CC(C)CC1=O)N(C(=O)CCl)CC2` (stereo not given): the inhibition was 19.1%.

With `C/C(=N\N1CCN(c2ccc(Cl)cc2)CC1)c1cccc([N+](=O)[O-])c1`, the inhibition is 12.5%.

Consider `COc1ccc(NC(=O)Cn2c(C)cc(=O)c3ccccc32)cc1`, for which the inhibition was 0.15%.

As to `O=C(Cc1ccccc1)N/N=C/c1ccc([N+](=O)[O-])s1`, the inhibition was 2.21%.

Regarding `COc1ccc(OC)c(-n2c(-c3ccc(S(C)(=O)=O)cc3)cc(C=O)c2C)c1`, the inhibition was 25%.

With `COc1ccccc1OCc1nnc(SCC(=O)Nc2ccc(N3CCOCC3)cc2)n1C`, the inhibition was -2.38%.

Take `COc1ccccc1-n1c(SCC(=O)Nc2ccc(F)cc2)nc2c(c1=O)SCC2`: the inhibition is 10.4%.

As for `Cc1cc(Cl)ccc1NC(=O)CN1C(=O)C(=O)N(C2CCCC2)C1=O`, the inhibition is 5.58%.

For `Cc1cc(OCC(=O)NC2CC2)c2c(C)c(C)c(=O)oc2c1`, the inhibition is 13.4%.

As for `COc1cc(F)c(C2=CC(=O)CC(C)(C)C2)cc1F`, the inhibition was -6.98%.

Regarding `CCn1c(=S)sc2c(=O)n(CC(=O)Nc3ccc(Cl)cc3)c(C)nc21`, the inhibition is 6.76%.

With `CCCCNc1cc(C)nc(NCc2ccccc2)n1`, the inhibition is 35.5% (active).

On to `O=C(c1ccccc1)N1CCN(c2ccc([N+](=O)[O-])c(N3CCOCC3)c2)CC1`, for which the inhibition was 9.16%.

In the case of `COc1ccc(C2=NS(=O)(=O)N(C)C(C(=O)N3CCc4ccccc4C3)=C2)cc1OC`, the inhibition was 5.52%.

For `Cc1cc(C)nc(N/N=C/c2ccc([N+](=O)[O-])o2)n1`, the inhibition was 8.46%.

Regarding `CCCc1cc(=O)oc2cc3oc(C)c(C)c3cc12`, the inhibition is -1.82%.

Turning to `CC[n+]1c(/C=C/c2ccc(N(C)C)cc2)ccc2ccccc21`, the inhibition was 71.9% (active).

For the molecule `Cc1ccc(S(=O)(=O)N2CCc3ccccc3CC2)cc1`, the inhibition was 39.2% (active).

As to `Cc1nc2ccc(NS(=O)(=O)c3ccc4c(c3)OCCO4)cc2s1`, the inhibition was 7.73%.

As to `CC(C)NC(=O)N1Cc2cc(C(=O)NC3CCCC3)nc(-c3cccc(-c4cccnc4)c3)c2[C@@H]1CCO`, the inhibition is 24.3%.

`CCOc1ccc(CCNC(=O)COC(=O)c2c(C)nn(-c3ccccc3)c2C)cc1OCC`: the inhibition is 3.09%.

Regarding `Cc1ccc(SCc2ccc(C(=O)NCc3ccncc3)cc2)cc1`, the inhibition is -0.78%.

With `CCC(C)Nc1nc(-c2cccc(OC)c2O)nc2ccccc12` (stereo not given), the inhibition is 30.8% (active).

As for `CCN(Cc1ccccc1)c1ccc(/C=N/NC(=O)c2cccc(S(=O)(=O)N3CCOCC3)c2)cc1`, the inhibition was 24.6%.

Take `Cc1c(C(=O)NC(C)c2ccncc2)oc2ccccc12` (stereo not given): the inhibition was -19.6%.

Consider `CCOc1ccc(NC(=O)Cn2cc(C(=O)C3CC3)c3ccccc32)cc1`, for which the inhibition is 5.9%.

With `CC1CC(=Cc2ccc(N)cc2)C(=O)O1` (stereo not given), the inhibition is -13.5%.

With `Cc1cc(C)c2sc(NC(=O)c3ccc([N+](=O)[O-])o3)nc2c1`, the inhibition is -1.04%.

For the molecule `COc1ccc(C2(C)NC(=O)N(CC(=O)NCCC3=CCCCC3)C2=O)cc1OC` (stereo not given), the inhibition is 7.18%.

On to `COc1ccc(NC(=O)COC(=O)CNC(=O)c2cc(OC)c(OC)c(OC)c2)cc1`, for which the inhibition is 8.08%.

With `COc1ccc(CCNC(=O)COC(=O)C23CC4CC(CC(Br)(C4)C2)C3)cc1`, the inhibition is 4.42%.

For another assay, the target named is Nuclear receptor subfamily 5 group A member 2 (Homo sapiens) (UniProt O00482). Kind of assay: NR5A2 activity suppression in reporter cells – cell-based, luminescence, confirmation (AID 651613).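 Note: HEK293T cells co-transfected with LRH-1 and StAR promoter luciferase reporter; 0% = vehicle wells and 100% = parental cells lacking receptor.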 The following applies: cell-based LRH-1 luciferase reporter, inverse agonism; at 3.6 µM; hits give high values. (Reporter assays use an easily measured gene product as a stand-in for the process of interest.)
Nuclear receptor subfamily 5 group A member 2 (Homo sapiens), sequence (O00482 whole entry, looked up): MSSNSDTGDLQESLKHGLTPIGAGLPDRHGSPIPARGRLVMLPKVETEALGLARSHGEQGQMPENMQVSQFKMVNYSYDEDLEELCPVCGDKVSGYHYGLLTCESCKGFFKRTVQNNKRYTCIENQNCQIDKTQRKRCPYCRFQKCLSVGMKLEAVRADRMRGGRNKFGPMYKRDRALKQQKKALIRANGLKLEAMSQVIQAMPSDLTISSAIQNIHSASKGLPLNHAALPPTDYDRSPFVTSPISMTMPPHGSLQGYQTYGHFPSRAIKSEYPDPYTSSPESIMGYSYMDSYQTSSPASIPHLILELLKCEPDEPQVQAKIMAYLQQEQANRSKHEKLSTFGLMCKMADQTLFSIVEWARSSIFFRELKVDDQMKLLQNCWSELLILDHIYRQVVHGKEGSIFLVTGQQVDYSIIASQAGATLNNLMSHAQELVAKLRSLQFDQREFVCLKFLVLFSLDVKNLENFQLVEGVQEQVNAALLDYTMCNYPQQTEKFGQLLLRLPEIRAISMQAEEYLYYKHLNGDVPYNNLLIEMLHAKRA
Consider `Cc1[nH][nH]c(=O)c1N=Nc1ccc(S(N)(=O)=O)cc1`, for which the inhibition was 52.1% (active).

In the case of `O=C(Nc1ccc(Cl)cn1)c1ccc([N+](=O)[O-])o1`, the inhibition was 51.5% (active).

For the molecule `COc1ccc(-c2sc(C(=O)c3ccc(Cl)cc3Cl)cc2CC(=O)O)cc1`, the inhibition is 42.2% (active).

Turning to `CCOc1ccc(NC(=O)CN2CCN(C3c4ccccc4-c4ccccc43)CC2)cc1`, the inhibition is 66.5% (active).

As to `Cc1ccc[n+](CC(=O)Nc2ccc([N+](=O)[O-])cc2)c1`, the inhibition is 63.1% (active).

`COc1ccc(/C=N/NC(=O)c2ccc(NC(=O)c3cccc([N+](=O)[O-])c3)cc2)c(OC)c1`: the inhibition is 53.6% (active).

Turning to `COc1ccc(C2=Nn3c(nnc3-c3ccccc3OC)SC2)cc1OC`, the inhibition is 58.7% (active).

As to `CC(=O)N1CCN(c2ccc(NC(=O)c3cccc([N+](=O)[O-])c3)cc2)CC1`, the inhibition is 53.6% (active).

Regarding `CC(=O)c1ccc(NC(=O)C(C)O/N=C(\N)c2ccccc2)cc1` (stereo not given), the inhibition is 51.7% (active).

In the case of `COc1cc2c(cc1OC)C(C1C(=O)CC(C)CC1=O)N(C(=O)CCl)CC2` (stereo not given), the inhibition is 54.1% (active).

On to `C/C(=N\N1CCN(c2ccc(Cl)cc2)CC1)c1cccc([N+](=O)[O-])c1`, for which the inhibition was 15.8%.

`COc1ccc(NC(=O)Cn2c(C)cc(=O)c3ccccc32)cc1`: the inhibition was 64.9% (active).

For the molecule `O=C(Cc1ccccc1)N/N=C/c1ccc([N+](=O)[O-])s1`, the inhibition is 60% (active).

Turning to `COc1ccc(OC)c(-n2c(-c3ccc(S(C)(=O)=O)cc3)cc(C=O)c2C)c1`, the inhibition is 48.2% (active).

Take `COc1ccccc1OCc1nnc(SCC(=O)Nc2ccc(N3CCOCC3)cc2)n1C`: the inhibition is 17.9%.

For `COc1ccccc1-n1c(SCC(=O)Nc2ccc(F)cc2)nc2c(c1=O)SCC2`, the inhibition was 54.9% (active).

Consider `Cc1cc(Cl)ccc1NC(=O)CN1C(=O)C(=O)N(C2CCCC2)C1=O`, for which the inhibition is 50.9% (active).

`Cc1cc(OCC(=O)NC2CC2)c2c(C)c(C)c(=O)oc2c1`: the inhibition is 65.4% (active).

In the case of `COc1cc(F)c(C2=CC(=O)CC(C)(C)C2)cc1F`, the inhibition was 43.9% (active).

Turning to `CCn1c(=S)sc2c(=O)n(CC(=O)Nc3ccc(Cl)cc3)c(C)nc21`, the inhibition is 55.2% (active).

For the molecule `CCCCNc1cc(C)nc(NCc2ccccc2)n1`, the inhibition was 57.6% (active).

For the molecule `O=C(c1ccccc1)N1CCN(c2ccc([N+](=O)[O-])c(N3CCOCC3)c2)CC1`, the inhibition was 39.5%.

`COc1ccc(C2=NS(=O)(=O)N(C)C(C(=O)N3CCc4ccccc4C3)=C2)cc1OC`: the inhibition was 43% (active).

Regarding `Cc1cc(C)nc(N/N=C/c2ccc([N+](=O)[O-])o2)n1`, the inhibition was 57.7% (active).

For the molecule `CCCc1cc(=O)oc2cc3oc(C)c(C)c3cc12`, the inhibition was 52.3% (active).

With `CC[n+]1c(/C=C/c2ccc(N(C)C)cc2)ccc2ccccc21`, the inhibition was 103% (active).

Regarding `Cc1ccc(S(=O)(=O)N2CCc3ccccc3CC2)cc1`, the inhibition is 66.3% (active).

For `Cc1nc2ccc(NS(=O)(=O)c3ccc4c(c3)OCCO4)cc2s1`, the inhibition is 56.4% (active).

Take `CC(C)NC(=O)N1Cc2cc(C(=O)NC3CCCC3)nc(-c3cccc(-c4cccnc4)c3)c2[C@@H]1CCO`: the inhibition was 45.1% (active).

Turning to `CCOc1ccc(CCNC(=O)COC(=O)c2c(C)nn(-c3ccccc3)c2C)cc1OCC`, the inhibition is 41.6% (active).

Consider `Cc1ccc(SCc2ccc(C(=O)NCc3ccncc3)cc2)cc1`, for which the inhibition was 55.9% (active).

As for `CCC(C)Nc1nc(-c2cccc(OC)c2O)nc2ccccc12` (stereo not given), the inhibition was 52.4% (active).

Regarding `CCN(Cc1ccccc1)c1ccc(/C=N/NC(=O)c2cccc(S(=O)(=O)N3CCOCC3)c2)cc1`, the inhibition was 66.8% (active).

Take `Cc1c(C(=O)NC(C)c2ccncc2)oc2ccccc12` (stereo not given): the inhibition is 44.2% (active).

As for `CCOc1ccc(NC(=O)Cn2cc(C(=O)C3CC3)c3ccccc32)cc1`, the inhibition is 44.1% (active).

In the case of `CC1CC(=Cc2ccc(N)cc2)C(=O)O1` (stereo not given), the inhibition was 41.8% (active).

As for `Cc1cc(C)c2sc(NC(=O)c3ccc([N+](=O)[O-])o3)nc2c1`, the inhibition was 54.4% (active).

For the molecule `COc1ccc(C2(C)NC(=O)N(CC(=O)NCCC3=CCCCC3)C2=O)cc1OC` (stereo not given), the inhibition was 67.2% (active).

Turning to `COc1ccc(NC(=O)COC(=O)CNC(=O)c2cc(OC)c(OC)c(OC)c2)cc1`, the inhibition is 42.9% (active).

Consider `COc1ccc(CCNC(=O)COC(=O)C23CC4CC(CC(Br)(C4)C2)C3)cc1`, for which the inhibition was 53.8% (active).

These data come from PubChem BioAssay.
